Rows were chosen to be rich in hits. Some 9.3% of all compounds tested hit in one or more screens of this group.
NPC1 prom act – activates the NPC1 promoter; Potency, µM (highest dose often 9.22 µM), for inactives: at the top dose activation, hits mostly activators; Huh7 NPC1 promoter luciferase reporter, 24 h; 320,000 tested, 2.4% active; also: % of control where 0% means no effect; nearly all actives have a fitted effect of over 60% in size
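NPC1 promoter–luciferase Huh7 cells; 24 h compound; luminescence.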
Rab9 promoter act – activators of Rab9 promoter; Huh7 Rab9 promoter-luciferase reporter, luminescence, 24 h; 320,000 tested, 2.8% active; Potency, µM (doses to about 9.22 µM), without a hit: at the highest dose activation, negative = inhibition, usual class: activators; also: % of control where 0% means no effect; nearly all actives have a fitted effect of over 60% in size
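Rab9 promoter-driven luciferase in stably transfected Huh7 cells; 1500 cells/well rested 2 h, exposed to compound in DMSO for 24 h at 37 °C, 5% CO2. Luminescence read 10 min after adding luciferase reagent at ambient temperature.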
ELG1 repair inh – inhibitors of ELG1-dependent DNA repair in HEK293T cells | Potency, µM (top dose mostly 46.1 µM), for the others: top-dose activity change, negative = inhibition, actives largely listed as inhibitors | HEK293T ELG1-luciferase reporter, luminescence, 16 h; DNA damage induced by 5-fluorouridine | 330,000 tested, 2.3% active | AID 504467; also: % is scaled to controls: 0 for no effect and ±100 for the full control effect; nearly all actives have a fitted effect of over 55% in size
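Luminescence from the luciferase reporter, measured 30 min after ONE-Glo reagent at room temperature, was the read-out. Beforehand, 2,000 cells per well were exposed for 16 hr at 37 °C to 5-fluorouridine together with compound or vehicle.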
ELG1 genotox – genotoxicity induction in ELG1-luciferase HEK293T cells; HEK293T ELG1-luciferase reporter, luminescence, 16 h; Potency, µM (titrated, usually from 46 µM), for the others: top-dose activity change, positive = activation, usual class: activators; 330,000 tested, 1.3% active; also: % of control where 0% means no effect; nearly all actives have a fitted effect of over 60% in size
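ELG1-luciferase HEK293T cells, 2,000/well; compound pinned in; 16 hr, 37 °C, 5% CO2; ONE-Glo, 30 min RT; luminescence on CCD imager.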
FLuc modulator – firefly luciferase modulation, counter-screen for miR-21 project; purified FLuc, Km substrates, luminescence inhibition; 360,000 tested, 6.9% active; P08659; Potency, µM (highest dose often 57.5 µM), inactives show at the highest dose activity change, negative = inhibition, usual class: inhibitors;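 also: plate controls were vehicle for no effect and reference inhibitor for full effect; nearly all actives have a fitted effect of over 55% in size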
Target sequence (P08659 whole entry, looked up): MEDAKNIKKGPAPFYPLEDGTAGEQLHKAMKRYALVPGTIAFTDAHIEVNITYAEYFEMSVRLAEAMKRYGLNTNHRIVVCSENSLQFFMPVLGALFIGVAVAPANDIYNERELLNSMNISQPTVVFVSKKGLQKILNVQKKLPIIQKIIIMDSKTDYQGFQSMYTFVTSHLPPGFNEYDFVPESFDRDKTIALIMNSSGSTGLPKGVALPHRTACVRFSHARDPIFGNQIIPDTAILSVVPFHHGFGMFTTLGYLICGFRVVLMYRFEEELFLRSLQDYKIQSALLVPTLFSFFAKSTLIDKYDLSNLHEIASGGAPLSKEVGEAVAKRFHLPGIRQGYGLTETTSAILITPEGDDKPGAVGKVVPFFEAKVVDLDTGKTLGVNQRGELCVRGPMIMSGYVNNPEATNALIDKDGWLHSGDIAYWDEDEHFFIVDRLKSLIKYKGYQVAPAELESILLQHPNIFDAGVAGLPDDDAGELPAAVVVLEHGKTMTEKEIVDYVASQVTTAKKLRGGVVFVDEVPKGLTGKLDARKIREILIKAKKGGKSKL
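Biochemical qHTS of compounds, final roughly 60 µM downward over six points, against 10 nM purified firefly luciferase using Km concentrations of substrates (10 uM D-luciferin, 10 uM ATP) in Tris acetate pH 7.5 buffer; luminescence output.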
SMN2 splice up – increases expression of the SMN2 splice variant; 210,000 tested, 2.8% active; AID 1458; HEK293 SMN2-luciferase splicing reporter, luminescence, 30-36 h; Potency, µM (top dose mostly 46.1 µM), for inactives: top-dose activity change, positive = activation, actives largely listed as activators; also: % of control where 0% means no effect; nearly all actives have a fitted effect of over 55% in size
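qHTS luciferase splicing reporter: luminescence rises when SMN2 exon 7 is included in transfected HEK293 cells. Compound exposure lasted 30-36 h at 37C, with 4.5 mM final sodium butyrate as control, followed by a ONE-Glo read.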
Active calls of the source: *; [ ] = dose if it differs, or a comment. Calls follow the shape of the dose curve; as a rule, active = well fitted curve in the direction sought with a large enough effect; inconclusive = small, poorly fitted or top-dose-only effect, or another doubt; inactive = no such curve, though single readings can be large; an effect the other way counts as inactive or inconclusive. Potency is read from the fitted curve at half-maximal effect.

Cc1ccc2nc3sc(C(=O)Nc4ccc(N5CCOCC5)cc4)c(N)c3cc2c1 was read as NPC1 prom act -5%, Rab9 promoter act 10%, ELG1 repair inh -13%, ELG1 genotox -6%, FLuc modulator -19% and SMN2 splice up -21%.
COc1ccc(OC)c(/C=N/NC(=O)c2csc3ccccc23)c1 was read as NPC1 prom act -4%, Rab9 promoter act -8%, ELG1 repair inh -11%, ELG1 genotox 1%, FLuc modulator inconclusive and SMN2 splice up -4%.
CCN(CC)c1ccc(C(=O)Nc2cccc(F)c2)cc1 was read as NPC1 prom act 0.79µM*, Rab9 promoter act 1.1µM*, ELG1 repair inh inconclusive, ELG1 genotox inconclusive, FLuc modulator inconclusive and SMN2 splice up 8.9µM*.
CSCC(C)N1CCC(CCC(=O)NC2CC2)CC1 (stereo unspecified) was read as NPC1 prom act 2%, Rab9 promoter act -4%, ELG1 repair inh 3%, ELG1 genotox 3% and FLuc modulator 0%.
O=C(O)c1ccc(-c2nc(-c3ccccc3)cs2)cc1 was read as NPC1 prom act 1.4µM*, Rab9 promoter act 1µM*, ELG1 repair inh inconclusive, ELG1 genotox 7%, FLuc modulator 6µM* and SMN2 splice up 10µM*.
COc1ccc(CNCCC(c2ccc(OC(C)C)cc2)c2ccccc2OC)cc1 (stereo unspecified) was read as NPC1 prom act -6%, Rab9 promoter act -5%[1.84 µM], ELG1 repair inh -11%, ELG1 genotox -6% and FLuc modulator 0%.
For COc1ccc(-c2[nH]ncc2CN2CCCN(C(=O)c3ccco3)CC2)cc1F the results were NPC1 prom act 0%, Rab9 promoter act -3%, ELG1 repair inh -15%, ELG1 genotox -3% and FLuc modulator 3%.
`CCc1ccc2[nH]c(=O)c(CN(Cc3ccccc3OC)Cc3nnnn3Cc3ccco3)cc2c1` gave NPC1 prom act -2%, Rab9 promoter act -5%, ELG1 repair inh 10µM*, ELG1 genotox -12%, FLuc modulator 5% and SMN2 splice up 12%.
`CN(C)c1ccc(C=NCC2COc3ccccc3O2)cc1` (stereo unspecified) gave NPC1 prom act -5%, Rab9 promoter act -4%, ELG1 repair inh -4%, ELG1 genotox 3% and FLuc modulator 12µM*.
CN(c1cccc(NC(=O)Nc2cccc(Cl)c2)c1)S(C)(=O)=O was read as NPC1 prom act 15%, Rab9 promoter act -1%, ELG1 repair inh 19%, ELG1 genotox 0%, FLuc modulator 17µM* and SMN2 splice up -30%.
Screening O=C(COc1ccccc1)NNc1c2ccccc2nc2ccccc12 returned NPC1 prom act -33%, Rab9 promoter act -25%, ELG1 repair inh 21µM*, ELG1 genotox 0% and FLuc modulator -6%.
O=C(/C=C/c1ccco1)Nc1nnc(-c2ccco2)s1 was read as NPC1 prom act 0%, Rab9 promoter act 20%, ELG1 repair inh inconclusive, ELG1 genotox 5% and FLuc modulator 0%.
Screening O=C1c2ccc3c4c(ccc(c24)C(=O)N1CCCCO)C(=O)N(CCCCO)C3=O returned NPC1 prom act -37%, Rab9 promoter act -44%, ELG1 repair inh 2.1µM*, ELG1 genotox -9%, FLuc modulator -8% and SMN2 splice up -83%.
For COc1ccc2c(c1)c(C(C)=O)c(C)n2CCc1ccccc1 the results were NPC1 prom act -4%, Rab9 promoter act -5%, ELG1 repair inh 8.2µM*, ELG1 genotox -1% and FLuc modulator -6%.
For COc1cccc(/C=N\n2c(C)nnc2C)c1OC the results were NPC1 prom act 2%, Rab9 promoter act 5%, ELG1 repair inh inconclusive, ELG1 genotox 1% and FLuc modulator 1%.
`O=C(Nc1cccc(C(F)(F)F)c1)c1csc(-c2ccncc2)n1` gave NPC1 prom act 0%, Rab9 promoter act 0%, ELG1 repair inh inconclusive, ELG1 genotox -9%, FLuc modulator -14% and SMN2 splice up -17%.
For CC(C)COc1cccc(C(=O)Nc2ccc(CN3CCOCC3)cc2)c1 the results were NPC1 prom act 3%, Rab9 promoter act 2%, ELG1 repair inh inconclusive, ELG1 genotox -8% and FLuc modulator inconclusive.
`Cc1cc(C)c(C)c(S(=O)(=O)NCc2ccncc2)c1C` gave NPC1 prom act -20%, Rab9 promoter act -22%, ELG1 repair inh 2.9µM*, ELG1 genotox 3% and FLuc modulator 1%.
`NC(=O)NC(=O)CSc1nc(C2CCCCC2)n(-c2ccccc2)n1` gave NPC1 prom act -2%, Rab9 promoter act 2%, ELG1 repair inh 3%, ELG1 genotox -1%, FLuc modulator -1% and SMN2 splice up -7%.
`O=C(C[C@@H]1C/C=C\C[C@H](NC(=O)OCC2c3ccccc3-c3ccccc32)C(=O)OC[C@@H]2CCCN2C1=O)N[C@@H](CO)Cc1ccccc1` gave ELG1 repair inh inconclusive and ELG1 genotox 1%.
For COc1cc(/C=C(\C#N)c2nc3ccccc3n2C)cc(OC)c1OC the results were FLuc modulator 19µM* and SMN2 splice up -11%.
Screening COCCCN=C1NN=C(c2cc(C)n(Cc3ccccc3Cl)c2C)CS1 returned NPC1 prom act -4%, Rab9 promoter act 23%, ELG1 repair inh inconclusive, ELG1 genotox inconclusive, FLuc modulator 12µM* and SMN2 splice up inconclusive.
Cc1cc(C(=O)NC2=NCCS2)c2ccccc2n1 was read as NPC1 prom act -8%, Rab9 promoter act 0%, ELG1 repair inh 10%, ELG1 genotox 0%, FLuc modulator -4% and SMN2 splice up 17%.
Screening O=c1[nH]c2cc3c(cc2cc1CN(Cc1nnnn1CC1CCCO1)C1CCCC1)OCO3 (stereo unspecified) returned NPC1 prom act -6%, Rab9 promoter act -5%, ELG1 repair inh 15µM*, ELG1 genotox -4%, FLuc modulator -6% and SMN2 splice up -41%.
For O=C(NC(=S)NC1CCN(Cc2ccccc2)CC1)c1ccc(F)cc1 the results were NPC1 prom act -1%, Rab9 promoter act -5%, ELG1 repair inh -23%, ELG1 genotox 0% and FLuc modulator 1%.
Cc1ccc(C(=O)N(CCC2=CCCCC2)c2c(N)n(Cc3ccccc3)c(=O)[nH]c2=O)o1 was read as NPC1 prom act 7%, Rab9 promoter act -1%, ELG1 repair inh 9.2µM*, ELG1 genotox -31% and FLuc modulator -1%.
`O=c1c(Cl)c(NCc2ccccc2Cl)cnn1C12CC3CC(CC(C3)C1)C2` gave NPC1 prom act -4%, Rab9 promoter act -4%, ELG1 repair inh -14%, ELG1 genotox 1%, FLuc modulator 12µM* and SMN2 splice up -51%.
